The text below walks through data of PubChem BioAssay (NCI).

What all share (assay): NCI-60 one-dose screen, 48 h (100 = growth as untreated, 0 = no growth, -100 = all killed)
Common to all, as to conditions: 10 µM unless noted

Experiment [1] relates to NCI-H23 lung.
Experiment [2] has as its system NCI-H226 lung.
Experiment [3] concerns NCI-H322M lung.
The test system of experiment [4] is HOP-62 NSCLC.
The subject of experiment [5] is NCI-H460 lung.
Experiment [6] concerns HOP-92 NSCLC.
In experiment [7] the test system is NCI-H522 lung.
Experiment [8] relates to A549/ATCC NSCLC.
Experiment [9] concerns 786-0 renal.
Experiment [10] concerns COLO 205 colon.
Experiment [11] concerns DU-145 prostate.
In experiment [12] the test system is K-562 leukemia.
The test system of experiment [13] is MALME-3M melanoma.
In experiment [14] the test system is MDA-MB-231 breast.
Experiment [15] relates to RXF 393 renal.
The test system of experiment [16] is SF-268 CNS.
The subject of experiment [17] is SF-295 CNS.
Experiment [18] deals with SF-539 CNS.
Experiment [19] deals with UACC-257 melanoma.
Experiment [20] relates to M14 melanoma.

Structures are written as SMILES. Compounds without any hit were thinned out: in the full panel of roughly 83,000, 20% have a hit.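 A percent growth of 40 corresponds to 60% growth inhibition; 0 means no net growth; -100 means all cells died. Active threshold: below 10.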 Unmarked numbers belong to inactive results. Calls of active or inactive are those of the source.

Regarding `O=C(O)/C=C/c1cn(-c2ccccc2)nc1-c1ccc(F)cc1`, the growth in [1] is 96.2%; in [2], 95.1%; in experiment [3], 87%; in [4], 81.7%; in experiment [5] it was 101%; in [6], 84.3%. Besides, the growth in [7] is 98.2%; in experiment [8], 82.2%; in experiment [9] it was 96.1%; in experiment [10], 104%; in experiment [11] it was 115%; in experiment [12] it was 100%. For the same molecule, the growth in [13] was 105%; in experiment [14], 95%; in experiment [15], 113%; in experiment [16] it was 83.7%; in [17], 87.7%; in experiment [18] it was 92.6%. Also, the growth in experiment [19] was 80.7%; in experiment [20], 90%.
Regarding `CCCS(=O)(=O)Nc1cccc(Nc2ncnc3cc(NC(=O)CCl)ccc23)c1Cl`, the growth is -52.2% (active) in experiment [1]; -18.3% (active) in experiment [2]; 3.52% (active) in experiment [3]; -77.3% (active) in experiment [4]; -41.1% (active) in [5]; -85.9% (active) in experiment [6]. Further, the growth is -60% (active) in experiment [7]; -5.2% (active) in [8]; -88.2% (active) in experiment [9]; -68.9% (active) in [10]; -92.8% (active) in experiment [11]; 0% (active) in experiment [12]. The growth is -79.2% (active) in experiment [13]; -72.5% (active) in experiment [14]; -87.3% (active) in experiment [15]; -55.9% (active) in [16]; -80.5% (active) in experiment [17]; -85% (active) in [18]. Moreover, the growth in [19] is 10.3%; in experiment [20], -43.5% (active).
`CCOC(=O)/C(=C\c1ccccc1Cl)P(=O)(OCC)OCC`: the growth in experiment [1] was 46.6%; in experiment [2], 66.4%; in experiment [3], 75.4%; in experiment [4] it was 118%; in [5] it was 61.9%; in [6], 60%. Further, the growth in experiment [7] was 34%; in [8], 64.9%; in experiment [9] it was 75.8%; in experiment [10] it was 52.9%; in [11], 36%; in experiment [12], 28.6%. In addition, the growth in [13] was 71.2%; in experiment [14], 71%; in experiment [15], 42.8%; in experiment [16], 63.2%; in experiment [17] it was 96.7%; in experiment [18] it was 48.2%. The growth in experiment [19] is 61.9%; in experiment [20] it was 56.6%.
For `C=C(c1ccc(C(=O)O)c(F)c1)c1cc2c(cc1C)C(C)(C)C=CC2(C)C`, the growth in [1] was 76.2%; in experiment [2], 65.5%; in experiment [3], 90.7%; in experiment [4] it was 70%; in experiment [5] it was 82.1%; in experiment [6] it was 62.4%. Further, the growth in experiment [7] was 61.5%; in [8], 38.1%; in [9], 89.2%; in [10], 107%; in [11], 94.7%; in experiment [12] it was 73.9%. The growth in experiment [13] is 54.4%; in experiment [14], 88%; in [15], 96.9%; in experiment [16] it was 74.3%; in experiment [17], 66.5%; in experiment [18] it was 72.2%. Moreover, the growth in experiment [19] was 80.5%; in experiment [20], 91.1%.
Take `CC(C)=CC(=O)C1C(=O)c2ccccc2C1=O`: the growth in [1] is 96.4%; in experiment [2], 97.9%; in [3], 92.1%; in experiment [4], 102%; in [5] it was 102%; in experiment [6] it was 88.5%. Further, the growth in experiment [7] is 87.2%; in [8], 106%; in experiment [9] it was 105%; in experiment [10] it was 115%; in experiment [11], 104%; in [12] it was 74.5%. For the same molecule, the growth in experiment [13] is 83.6%; in experiment [14] it was 107%; in experiment [15], 104%; in experiment [16], 101%; in experiment [17], 98.3%; in experiment [18], 104%. The growth in experiment [19] is 107%; in experiment [20], 94%.
For `Cn1cc(-c2nc(-c3c[nH]c4ccncc34)cs2)c2cc(F)ccc21`, the growth was -55.9% (active) in [1]; 57.9% in [2]; -75% (active) in [3]; -85.6% (active) in [4]; -70.5% (active) in [5]; -89.5% (active) in [6]. Also, the growth in [7] was -66.1% (active); in experiment [8], -79.6% (active); in [9] it was -92.5% (active); in experiment [10], -74.1% (active); in [11], -98.1% (active); in experiment [12], -53.6% (active). The growth in experiment [13] was -88.9% (active); in experiment [14], -90.7% (active); in experiment [15], -94.7% (active); in [16], -80.1% (active); in [17], -85.9% (active); in experiment [18], -97.1% (active). In addition, the growth in [19] is -73.1% (active); in experiment [20], -87.3% (active).
`CCN1CCN(C(=O)[C@]23CC[C@@H](C)[C@H](C)[C@@H]2C2=CC[C@@H]4[C@@]5(C)C/C(=C/c6ccncc6)C(=O)C(C)(C)[C@@H]5CC[C@@]4(C)[C@]2(C)CC3)CC1`: the growth in experiment [1] is 20.8%; in experiment [2], 24.7%; in [3], 53.2%; in [4] it was 33.2%; in experiment [5], -6.85% (active); in experiment [6], 45.2%. Moreover, the growth in [7] was 23.4%; in [8] it was 25.5%; in experiment [9] it was 19.6%; in experiment [10], -15.6% (active); in experiment [11], 41.8%; in experiment [12], 9.31% (active). The growth in experiment [13] is -9.75% (active); in experiment [14] it was 2.96% (active); in experiment [15] it was -18.7% (active); in [16], 49%; in [17], 28.5%; in experiment [18], -80.2% (active). Further, the growth in experiment [19] was 25.6%; in [20], 25.4%.
